{"source": "PubChem BioAssay (EPA / NIEHS)", "note": "“And” between values parts separate entries of the source, which are not always exact repeats. Equal entries are not always repeated. Records with an inconclusive call do not appear. Where a structure was tested more than once in an assay, its records may differ in their call. The source made the active and inactive calls. The calls were made as follows: active = hit-call score of the fitted dose curve at least 0.9, where 1 is the maximum; inconclusive = response in the unintended direction; inactive = score below 0.9."}
{"target": "Nuclear receptor subfamily 1 group I member 2 (Homo sapiens) (UniProt O75469)", "sequence (O75469 whole entry, looked up)": "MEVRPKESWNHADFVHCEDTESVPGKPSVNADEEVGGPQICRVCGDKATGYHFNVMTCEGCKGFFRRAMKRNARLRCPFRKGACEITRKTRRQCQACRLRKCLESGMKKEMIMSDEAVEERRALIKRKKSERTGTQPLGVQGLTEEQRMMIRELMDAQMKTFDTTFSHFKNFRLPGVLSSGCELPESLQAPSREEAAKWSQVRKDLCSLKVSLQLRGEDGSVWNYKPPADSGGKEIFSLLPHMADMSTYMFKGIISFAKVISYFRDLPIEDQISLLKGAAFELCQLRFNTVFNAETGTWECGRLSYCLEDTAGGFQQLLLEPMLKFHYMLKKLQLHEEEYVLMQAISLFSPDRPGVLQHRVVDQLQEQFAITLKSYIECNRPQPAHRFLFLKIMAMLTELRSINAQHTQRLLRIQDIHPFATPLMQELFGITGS", "assay": "ATG_PXR_TRANS: Attagene TRANS-FACTORIAL HepG2 Assay for human Pregnane X Receptor (PXR) (AID 2283008)", "experimental": "ATG_TRANS is a cell-based, multiplexed-readout assay that uses HepG2, a human liver cell line, with measurements taken at 24 hours after chemical dosing in a 24-well plate.ATG_PXR_TRANS is one of 30 assay component(s) measured or calculated from the ATG_TRANS assay. It is designed to make measurements of mRNA induction, a form of inducible reporter, as detected with fluorescence intensity signals by Reverse transcription polymerase chain reaction (RT-PCR) and Capillary electrophoresis technology.Data from the assay component ATG_PXR_TRANS was analyzed into 1 assay endpoint. This assay endpoint, ATG_PXR_TRANS, was analyzed in the positive analysis fitting direction relative to DMSO as the negative control and baseline of activity. Using a type of inducible reporter, measures of mRNA for gain-of-signal activity can be used to understand the reporter gene at the transcription factor-level as they relate to the gene NR1I2. Furthermore, this assay endpoint can be referred to as a primary readout, because this assay has produced multiple assay endpoints where this one serves a reporter gene function. To generalize the intended target to other relatable targets, this assay endpoint is annotated to the nuclear receptor intended target family, where the subfamily is non-steroidal.\nHuman liver HepG2 cells are transiently transfected with multiple reporter transcription units (MRTUs) in 6-well plates using FuGene 6 reagent (Roche; 3 ml FuGene/1 mg DNA). The MRTU constructs are regulated by a cis-regulating element (promoter). […] A major difference between the CIS and TRANS system is that in CIS activities of endogenous TFs are measured, whereas the TRANS assay evaluates changes in activities of exogenous, chimeric NR-Gal4 proteins. […] At the end of 24 hour incubation, total RNA was isolated using TriZol reagent (Invitrogen). The isolated RNA is then reverse-transcribed using oligo(dT) primer and Mo-MLV reverse transcriptase (Invitrogen) with DNAse I (Ambion) treatment for 30 min. The one-tenth of the produced cDNA was amplified by PCR using Taq DNA polymerase (Invitrogen) and two reporter sequence-specific primers. The PCR products were fluorescently labeled by primer extension with 6-arboxyfluorescein (6-FAM) 5'-labeled reporter sequence-specific primer (2 min at 95 C, 20 s at 68 C and 10 min at 72 C) and these products were digested with 5U of HpaI (New England Biolabs) for 2h at 37 C. The fragments were purified using Qiaquick PCR columns (Qiagen), analyzed on an ABI 3130xL genetic analyzer (Applied Biosystems) with peak positions identified by using a set of X-rhodamine (ROX)-labeled MapMarker1000 molecular weight standards (BioVentures). The raw capillary electrophoresis data was processed using Attagraph software (Attagene)."}
{"smiles": "COc1ccc(C(C)=O)cc1", "outcome": "inactive"}
{"smiles": "CC(C)COC(=O)c1ccccc1", "outcome": "inactive"}
{"smiles": "O=C(O)c1ccccc1O", "outcome": "inactive"}
{"smiles": "CC(C)OB(OC(C)C)OC(C)C", "outcome": "inactive"}
{"smiles": "C#C[C@]1(O)CC[C@H]2[C@@H]3CCc4cc(O)ccc4[C@H]3CC[C@@]21C", "AC50": "2.7 µM (active) and 4.39 µM (active) and 6.57 µM (active)", "outcome": "inactive"}
{"smiles": "CCC(C)COC(=O)CC(C)C", "note": "(stereo not given)", "outcome": "inactive"}
{"smiles": "O=C(c1ccc(OCCN2CCCCC2)cc1)c1c(-c2ccc(O)cc2)sc2cc(O)ccc12", "outcome": "inactive", "AC50": "1.97 µM (active) and 3.44 µM (active)"}
{"smiles": "CCCCCCCCSCc1cc(C)c(O)c(CSCCCCCCCC)c1", "outcome": "inactive"}
{"smiles": "Cc1cccc(O)c1", "outcome": "inactive"}
{"smiles": "CNC(=C[N+](=O)[O-])NCCSCc1ccc(CN(C)C)o1", "outcome": "inactive"}
{"smiles": "C=C(C)C(=O)OCCN(C)C", "outcome": "inactive"}
{"smiles": "CCO[Si](CC)(OCC)OCC", "AC50": "2.84 µM (active)"}
{"smiles": "CCCO", "outcome": "inactive"}
{"smiles": "OCCN1CCOCC1", "outcome": "inactive"}
{"smiles": "CC(C)Cc1ccccc1", "outcome": "inactive"}
{"smiles": "CC(C)(C)c1cc(CCC(=O)OCCSCCOC(=O)CCc2cc(C(C)(C)C)c(O)c(C(C)(C)C)c2)cc(C(C)(C)C)c1O", "outcome": "inactive"}
{"smiles": "c1ccc(OCCOc2ccccc2)cc1", "outcome": "inactive"}
{"smiles": "CC(=O)Oc1c(C)c(C)c2c(c1C)CC[C@@](C)(CCC[C@H](C)CCC[C@H](C)CCCC(C)C)O2", "outcome": "inactive"}
{"smiles": "O=C(C=Cc1ccccc1)OCCCc1ccccc1", "AC50": "22.5 µM (active)"}
{"smiles": "Cc1cc(O)c2c(c1)C(=O)c1cc(O)cc(O)c1C2=O", "AC50": "6.34 µM (active)"}
{"smiles": "CC(=O)c1ccc(O)cc1", "outcome": "inactive"}
{"smiles": "CCCCCCCC1CCCC1=O", "note": "(stereo not given)", "AC50": "34.2 µM (active)"}
{"smiles": "C/C=C(\\C)C(=O)OC/C=C(\\C)CCC=C(C)C", "outcome": "inactive"}
{"smiles": "CC1=CC[C@@H](C(C)(C)O)CC1", "outcome": "inactive"}
{"smiles": "CC(=O)OC(C)(C)C", "outcome": "inactive"}
{"smiles": "CCC=C(C)C=O", "outcome": "inactive"}
{"smiles": "CCCCCCCCCCCCOCCOS(=O)(=O)O", "outcome": "inactive"}
{"smiles": "C[C@H](CCC(=O)O)[C@H]1CC[C@H]2[C@@H]3CC[C@@H]4C[C@H](O)CC[C@]4(C)[C@H]3CC[C@]12C", "AC50": "8.67 µM (active)"}
{"smiles": "C=CC(=O)OCCCCCC", "outcome": "inactive"}
{"smiles": "NC(N)=NC(N)=NCCc1ccccc1", "outcome": "inactive"}
{"smiles": "CCCCC1CCCCC(=O)O1", "note": "(stereo not given)", "outcome": "inactive"}
{"smiles": "CCn1cc(C(=O)O)c(=O)c2ccc(C)nc21", "outcome": "inactive"}
{"smiles": "O=S1(=O)CC(Cl)(Cl)C(Cl)(Cl)C1", "outcome": "inactive"}
{"smiles": "CC1(C)CC(=O)CC(C)(C)N1", "outcome": "inactive"}
{"smiles": "COc1ccc(N)c(C)c1", "outcome": "inactive"}
{"smiles": "Cc1cc(O)c(C)c(C)c1O", "AC50": "22 µM (active)"}
{"smiles": "CCCCCCCCCCO[C@@H]1O[C@H](CO)[C@@H](O)[C@H](O)[C@H]1O", "outcome": "inactive"}
{"smiles": "CC(=O)CCC=C(C)CCC=C(C)C", "AC50": "4.33 µM (active)"}
